Screens from PubChem BioAssay.
HCMV antiviral: inhibitors of human cytomegalovirus; HFF cells, HCMV-luciferase reporter, 72 h; stronger effect = lower value; activity change, negative = inhibition, % at 57.5 µM; 410,000 tested, 4.5% active; AID 1259415; in the data active means activity change below about -60%; inconclusive means no clear call, values can overlap the other calls; inactive means above about -39%; further: on the % scale 0 is the no-effect control and ±100 the full control effect
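After 16 h attachment at 37C, HFF cells received test compound and HCMV-luciferase (1 PFU/cell); reporter luminescence read 72 h later, data normalized against buffer-only and known inhibitor Salinomycin.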
FMDV antiviral: antivirals against foot and mouth disease virus | Potency, µM (highest dose often 57.9 µM), without a hit: top-dose activity change, negative = inhibition, actives largely listed as inhibitors | 410,000 tested, 1.2% active | FMDV antiviral cell-based qHTS; calls by dose curve; tested in HEK293T cells; further: read-out not given here; potency means the concentration at half of the fitted maximal effect; on the % scale 0 is the no-effect control and ±100 the full control effect; nearly all actives have a fitted effect of over 45% in size
SARS PLpro yeast: inhibitors of SARS-CoV papain-like protease in yeast | 330,000 tested, 0.19% active | Potency, µM (highest dose often 32.9 µM), without a hit: top-dose activity, positive = growth rescue, actives largely listed as activators | S. cerevisiae expressing SARS-CoV PLpro, growth rescue; calls by dose curve; further: potency means the concentration at half of the fitted maximal effect; 0% is about no effect; nearly all actives have a fitted effect of over 55% in size
Marburg entry inh: Marburg virus entry inhibition; 300,000 tested, 1.8% active; Marburg virus pseudotyped entry inhibition, cell reporter; Potency, µM (top dose mostly 37.8 µM), for the others: at the highest dose activity change, negative = inhibition, hits mostly inhibitors; calls by dose curve; tested in HEK293 cells; further: potency means the concentration at half of the fitted maximal effect; on the % scale 0 is the no-effect control and ±100 the full control effect
Lassa entry inh: inhibitors of Lassa virus binding or cell entry. Lassa virus pseudotype entry inhibition, cell reporter. Potency, µM (series often up to 37.9 µM), without a hit: top-dose activity change, negative = inhibition, hits mostly inhibitors. 300,000 tested, 1.2% active. AID 540256; calls by dose curve; tested in HEK293 cells; further: potency means the concentration at half of the fitted maximal effect; on the % scale 0 is the no-effect control and ±100 the full control effect; nearly all actives have a fitted effect of over 50% in size
HCV inh: blocks hepatitis C virus | Potency, µM (highest dose often 41.8 µM), for the others: at the top dose activity change, negative = inhibition, most hits filed as inhibitors | Huh7.5.1 HCVcc-Cre infection, luciferase reporter, 44 h | 340,000 tested, 3.4% active; active means well fitted inhibition curve with a large enough effect; inconclusive means small, poorly fitted or top-dose-only effect, or another doubt; inactive means no such curve, though single readings can be large or run the other way; further: potency means the concentration at half of the fitted maximal effect; on the % scale 0 is the no-effect control and ±100 the full control effect
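HCVcc-Cre virus at an moi near 0.5 was added right after compound to cells cultured 4 h from seeding (1,000 cells/well). Luciferase activity was determined 44 h later, 15 min after substrate addition at RT.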
Starred values were filed as active, the others as inactive; ? = inconclusive; nt = no result given; ! = not confirmed by another sample; [ ] = dose if it differs, or a comment. The list is not random: actives were taken first. Their share in the collection is about 8%.

SMILES | HCMV antiviral | FMDV antiviral | SARS PLpro yeast | Marburg entry inh | Lassa entry inh | HCV inh
CC(=O)N(/N=C1\Sc2ccccc2C1=O)c1ccc(C)cc1C | -86* | ? | -16% | ? | 10µM* | 4%
Oc1ccc(/C=C/c2nc(-c3ccccc3O)n(-c3ccccc3)n2)cc1 | -8 | -1% | -34% | ? | 12µM* | ?
COc1ccc(C(=O)Nc2ccnn2C2CCN(Cc3ccc4nonc4c3)CC2)cc1 | -94* | -24% | -3% | nt | nt | -29%
Cc1cccc(C)c1OCC(O)Cn1c2ccccc2c2ccccc21 (centres undefined) | -16 | ? | -31% | ? | 2% | ?
COc1ccccc1CN(Cc1nc2ccccc2c(=O)[nH]1)S(=O)(=O)c1ccc2ccccc2c1 | -17 | nt | 8% | ? | ? | 35µM*
C/C(Cl)=C\Cn1c(NCCc2ccccc2)nc2c1c(=O)n(C)c(=O)n2C | -95* | nt | 2% | 3.7µM* | 4.6µM* | 2.5µM*
Cc1ccc(S(=O)(=O)c2cnc(SCC(=O)Nc3ccc4c(c3)OCCO4)[nH]c2=O)cc1 | 10 | -10% | nt | 4%[46.1 µM] | nt | nt
CCCNC(=O)/C=C/c1ccc(C(C)C)cc1 | 22 | 48% | -22% | ? | 18µM* | -9%
Cc1ccccc1CN(C)C(C)C(=O)NCc1ccccc1 (centres undefined) | -34 | -14% | -4% | -14% | -4% | ?
Cc1cccc(NC(=O)c2c(NC(=O)C(F)(F)F)sc3c2CCCCC3)c1 | -100* | ? | nt | nt | ? | nt
Cn1c(=O)c2[nH]c(CCCCCCCc3nc4ccccc4[nH]3)nc2n(C)c1=O | -67* | 16µM* | nt | ? | -38% | 8.9µM*
CCc1cccc2c(-c3ccccc3)nc(SCC(=O)Nc3ccccc3OC)nc12 | 33 | -19% | nt | -24%[46.1 µM] | 19%[46.1 µM] | nt
Cc1ccc(S(=O)(=O)N2CCC(C(=O)N3CCCC3C(=O)N[C@@H](CC(C)C)C(=O)NCC(N)=O)CC2)cc1 (some centres undefined) | 14 | -6% | -2% | nt | nt | 1µM*
COc1cc(C(=S)N2CCCC2)ccc1OS(=O)(=O)c1ccc(NC(C)=O)cc1 | -36 | 20µM* | 0% | -24% | 16µM* | 10µM*
Cc1cnc(CNc2nc(-c3cccc(NS(C)(=O)=O)c3)nc3ccccc23)cn1 | nt | 2% | nt | nt | nt | nt
CC(C)CCOc1cccc(OCC(=O)Nc2ccncc2)c1 | -77* | -27% | -77% | ? | -12%[46.1 µM] | ?
O=C(Cn1cc(S(=O)(=O)Cc2cccc(Cl)c2)c2ccccc21)NCc1ccccc1Cl | 0 | -11% | nt | nt | -15%[46.1 µM] | nt
CC(C)C[C@@H](C=O)NC(=O)[C@H](CC(C)C)NC(=O)[C@H](CC(C)C)NC(=O)OCc1ccccc1 | nt | -17% | nt | nt | nt | nt
O=C(Nc1ccccc1C(=O)Nc1nnc(C(F)(F)F)s1)c1ccccc1 | -99* | ? | -2% | 4µM* | 10µM* | -87%
CCc1nc(NC[C@H]2CCCO2)c(C#N)c2c1COC(C)(C)C2 | nt | nt | nt | 5%[46.1 µM] | nt | nt
COc1ccc2ccccc2c1/C=N/NC(=S)Nc1cc(S(=O)(=O)N2CCOCC2)ccc1N1CCOCC1 | -34 | -19% | 11% | 0% | 0% | ?
CC(=O)Nc1ccc2c(c1)Cc1c-2cc(Br)c(N)c1Br | -22 | 30% | nt | ? | 20% | 11µM*
COc1cccc(-c2noc(-c3cccnc3)n2)c1 | 93 | 26% | 5% | ? | ? | 19%
CCOC(=O)C1(C)CCCN(C(=O)c2ccccc2F)C1 (centres undefined) | 16 | -24% | nt | nt | nt | nt
Nc1ccc(Oc2cccc(Oc3ccc(N)cc3)c2)cc1 | -76* | 10µM* | -7% | ? | ? | -11%
COc1ccc(Br)cc1/C=N/NS(=O)(=O)c1ccccc1 | -87* | 9% | nt | nt | nt | nt
Cc1ccc(NC(=O)/C=C/c2ccc(S(=O)(=O)N3CCOCC3)cc2)cc1S(=O)(=O)N(C)C | -74* | 35µM* | nt | ? | ? | ?
CC(=O)Nc1cccc(NC(=O)CSc2ncc(C(=O)Nc3ccccc3)c(=O)n2C)c1 | 10 | ? | -10% | ? | -3% | 11µM*
C=C1CCC[C@]2(C)C[C@H]3OC(=O)C(CNCC(OC)OC)[C@H]3CC12 (some centres undefined) | -30 | -12% | -1% | 4%[46.1 µM] | 20%[46.1 µM] | 4%
